Reference: PubChem BioAssay AID463095 (Sanford-Burnham Center for Chemical Genomics, 2010)
This is one part of the list. The source made the active and inactive calls.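 Rule for the calls: active = proliferation increase above 40% at any of the four tested concentrations; inactive = the rest.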

Assay: inducers of beta-cell proliferation in MIN6, confirmation, MIN6 cells, mouse (AID 463095)
Settings: ATPlite luminescence, 48 h, cells kept in 0.2% serum, scaled between 0.2% and 10% serum; series mostly up to 50 µM; proliferation increase: at the top concentration

Proliferation increase, inactive:
C/C(=N\NC(=O)c1ccccc1C)c1ccc(N2CCOCC2)cc1 -1.7%
CCn1c(=O)c([N+](=O)[O-])c(NCc2ccc3c(c2)OCO3)c2ccccc21 -0.2%
Cc1ccccc1CNC(=O)CCC(=O)N1Cc2ccccc2Oc2ncccc21 1.4%
CC(=O)c1cccc(NC(=O)COc2ccc(S(=O)(=O)N3CCOCC3)cc2)c1 -1.5%
Cc1ccc(C(=O)Nc2ccc(NC(=O)c3cccs3)cc2)c(C)c1 -3.4%
CC(=O)OC(C(=O)NC1CCCCC1)c1ccccc1 (stereo unspecified) -0.2%
O=S(=O)(NCCOc1cccc2cccnc12)c1ccc(F)cc1 0.3%
Fc1ccc(CNCc2ccc(Br)cc2)cc1 -3.9%
COC(=O)Nc1sc2nc(C)cc(C)c2c1-n1cccc1 -0.5%
Cc1ccc(S(=O)(=O)N2CCCCC2)cc1C(=O)N1CCN(CCO)CC1 2.7%
COc1cccc(CNC(=O)C2CCCN(c3ncnc4c3nc3n4CCCCC3)C2)c1 (stereo unspecified) -4.3%
O=C1c2ccccc2S(=O)(=O)c2cc(N3CCN(c4ccccn4)CC3)ccc21 2.2%
O=C(NNC(=S)NCc1ccccc1)c1ccc(OC(F)F)cc1 -6%
S=C(Nc1cccc(Cl)c1)Nc1ccc2cn[nH]c2c1 -0.1%
Cn1cc(CN2CCC(C(O)CCc3ccccc3)CC2)c(-c2ccccc2F)n1 (stereo unspecified) -5.9%
COc1cccc(CNC(=O)CCC2CCCN(C(=O)c3ccoc3C)C2)c1 (stereo unspecified) -6.4%
CCOC(=O)C1=C(CC)OC(N)=C(C#N)C1c1ccc(F)cc1F (stereo unspecified) -1.9%
COc1cc2c(cc1OC)C(C(=O)NCc1ccco1)C1c3ccccc3CCN1C2=O (stereo unspecified) 4.1%
O=C(CSc1nc2ccccc2[nH]1)N/N=C/C=C\c1ccccc1[N+](=O)[O-] -6.1%
Cc1nn(C(C)C(=O)NCCC2=CCCCC2)c(=O)c2nn(-c3ccccc3)c(C)c12 (stereo unspecified) -5.8%
COc1ccccc1OCc1ccc(C(=O)N2CCN(C)CC2)o1 -0.1%
